Among the test systems are NCI-H23 lung; NCI-H226 lung; NCI-H322M lung; HOP-62 NSCLC; NCI-H460 lung; HOP-92 NSCLC; NCI-H522 lung; A549/ATCC NSCLC; 786-0 renal; COLO 205 colon; DU-145 prostate; K-562 leukemia; MALME-3M melanoma; MDA-MB-231 breast; RXF 393 renal; SF-268 CNS; SF-295 CNS; SF-539 CNS; UACC-257 melanoma; M14 melanoma.
Holding throughout (assay): NCI-60 one-dose screen, 48 h (100 = growth as untreated, 0 = no growth, -100 = all killed)
Holding throughout (conditions): 10 µM unless noted

About 83,000 compounds went through this panel and 20% of them were active in at least one assay; those are over-represented in the sample as a whole.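 Activity criterion: percent growth below 10, measured after cells in 96-well plates were exposed to a single compound concentration for 48 hours.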 A number with no mark means an inactive call. Calls of active or inactive are those of the source.

In the case of `CCOC(=O)c1ccc(NC(=O)Nc2nccs2)cc1`, the growth is 19.4% in the assay on NCI-H23 lung; 19.9% with NCI-H226 lung; 41.3% in the assay on NCI-H322M lung; 20.6% with HOP-62 NSCLC; -44.2% (active) with NCI-H460 lung; -7.86% (active) in the assay on HOP-92 NSCLC. The growth was -43.5% (active) in the assay with NCI-H522 lung; 10.6% in the assay with A549/ATCC NSCLC; -7.93% (active) in the assay with 786-0 renal; -82.9% (active) in the assay with COLO 205 colon; -26.3% (active) with DU-145 prostate; -3.89% (active) in the assay on K-562 leukemia. Also, the growth in the assay with MALME-3M melanoma was 39.4%; in the assay with MDA-MB-231 breast, 8.88% (active); in the assay on RXF 393 renal, -21.2% (active); in the assay on SF-268 CNS, 0.081% (active); in the assay with SF-295 CNS, 9.16% (active); in the assay on SF-539 CNS, -50.1% (active). Further, the growth with UACC-257 melanoma is 45.5%; in the assay with M14 melanoma, 4.57% (active).
For `Cc1ccc(S(=O)(=O)Oc2ccc3sc4c(CO)ccc(NCCN(C)C)c4c(=O)c3c2)cc1`, the growth in the assay with NCI-H23 lung was -79.5% [100 µM] (active); with NCI-H226 lung it was -42.2% [100 µM] (active); with NCI-H322M lung, -98.2% [100 µM] (active); in the assay with HOP-62 NSCLC, -68.3% [100 µM] (active); with NCI-H460 lung, -83% [100 µM] (active); in the assay with HOP-92 NSCLC, -80.1% [100 µM] (active). Besides, the growth in the assay with NCI-H522 lung was -74.4% [100 µM] (active); with A549/ATCC NSCLC it was -70.9% [100 µM] (active); in the assay on 786-0 renal, -73.4% [100 µM] (active); in the assay with COLO 205 colon, -87.6% [100 µM] (active); with DU-145 prostate it was -97.6% [100 µM] (active); in the assay on K-562 leukemia it was -61.4% [100 µM] (active). In addition, the growth in the assay on MALME-3M melanoma is -89.5% [100 µM] (active); in the assay on MDA-MB-231 breast, -90.7% [100 µM] (active); in the assay on RXF 393 renal it was -57.5% [100 µM] (active); in the assay on SF-268 CNS, -61.3% [100 µM] (active); with SF-295 CNS, -78.7% [100 µM] (active); in the assay with SF-539 CNS it was -93.1% [100 µM] (active). In addition, the growth was -82% [100 µM] (active) in the assay with UACC-257 melanoma and -96.5% [100 µM] (active) in the assay on M14 melanoma.
Turning to `Cc1ccc2[nH]c3ccccc3c2c1`, the growth is 96.9% in the assay with NCI-H23 lung; 103% with NCI-H226 lung; 99.6% in the assay with NCI-H322M lung; 113% in the assay on HOP-62 NSCLC; 99.7% with NCI-H460 lung; 100% with HOP-92 NSCLC. For the same compound, the growth with NCI-H522 lung was 101%; with A549/ATCC NSCLC, 102%; in the assay with 786-0 renal it was 93.9%; in the assay with COLO 205 colon it was 109%; in the assay on DU-145 prostate, 104%; with K-562 leukemia it was 89.8%. The growth in the assay on MALME-3M melanoma is 95.2%; in the assay with MDA-MB-231 breast it was 111%; in the assay with RXF 393 renal, 112%; in the assay on SF-268 CNS, 103%; in the assay on SF-295 CNS it was 103%; in the assay on SF-539 CNS it was 101%. Besides, the growth with UACC-257 melanoma is 104%; in the assay with M14 melanoma, 110%.
As to `CCN(CC)CCN1CNC(=S)NC1`, the growth in the assay with NCI-H23 lung is 99.2%; in the assay with NCI-H226 lung, -70.2% (active); with NCI-H322M lung it was 108%; in the assay on HOP-62 NSCLC, 98.8%; in the assay on NCI-H460 lung, 114%; with HOP-92 NSCLC it was 96.5%. Further, the growth in the assay with NCI-H522 lung is 94.6%; in the assay on A549/ATCC NSCLC, 106%; in the assay on 786-0 renal it was 101%; in the assay with COLO 205 colon, 106%; in the assay with DU-145 prostate it was 106%; in the assay with K-562 leukemia, 102%. The growth is 103% in the assay on MALME-3M melanoma; 114% with MDA-MB-231 breast; 114% in the assay with RXF 393 renal; 102% in the assay with SF-268 CNS; 102% in the assay with SF-295 CNS; 103% in the assay with SF-539 CNS. For the same compound, the growth with UACC-257 melanoma was 111%; in the assay on M14 melanoma it was 102%.
As to `Cc1c(Cl)cccc1NC(=S)NC(=O)c1ccccc1`, the growth is 85.5% in the assay with NCI-H23 lung; 90.8% in the assay with NCI-H226 lung; 97.4% with NCI-H322M lung; 110% in the assay on HOP-62 NSCLC; 103% in the assay on NCI-H460 lung; 71.8% with HOP-92 NSCLC. For the same compound, the growth was 59% in the assay on NCI-H522 lung; 75% in the assay on A549/ATCC NSCLC; 120% in the assay on 786-0 renal; 109% in the assay on COLO 205 colon; 111% in the assay on DU-145 prostate; 79.7% in the assay on K-562 leukemia. The growth was 89.4% with MALME-3M melanoma; 90.2% in the assay with MDA-MB-231 breast; 85.5% in the assay with RXF 393 renal; 109% in the assay on SF-268 CNS; 85.1% in the assay with SF-295 CNS; 100% in the assay with SF-539 CNS. Besides, the growth was 88.9% with UACC-257 melanoma and 115% in the assay with M14 melanoma.
For `C/C(=N\Nc1ccc([N+](=O)[O-])cc1[N+](=O)[O-])c1ccc(Br)cc1`, the growth in the assay with NCI-H23 lung was 103%; in the assay with NCI-H226 lung, 96.6%; in the assay on NCI-H322M lung, 106%; in the assay with HOP-62 NSCLC it was 108%; with NCI-H460 lung it was 99.2%; in the assay with HOP-92 NSCLC, 94.5%. Also, the growth in the assay on NCI-H522 lung is 85.5%; in the assay on A549/ATCC NSCLC, 84.8%; with 786-0 renal, 99.4%; with COLO 205 colon it was 104%; in the assay on DU-145 prostate, 103%; in the assay on K-562 leukemia, 98.7%. The growth with MALME-3M melanoma was 107%; with MDA-MB-231 breast, 91.5%; with RXF 393 renal it was 106%; with SF-268 CNS it was 97.2%; in the assay on SF-295 CNS, 94.4%; in the assay with SF-539 CNS, 106%. For the same compound, the figures for the growth in the assay with UACC-257 melanoma and in the assay on M14 melanoma were 87.9% and 106%, respectively.
As to `Cc1ccc(NC(=O)c2ccccc2Cl)cc1`, the growth is 102% with NCI-H23 lung; 108% in the assay with NCI-H226 lung; 113% in the assay on NCI-H322M lung; 113% in the assay on HOP-62 NSCLC; 101% with NCI-H460 lung; 75.5% with HOP-92 NSCLC. The growth in the assay on NCI-H522 lung is 98.6%; in the assay on A549/ATCC NSCLC, 106%; in the assay on 786-0 renal it was 105%; in the assay with COLO 205 colon it was 120%; with DU-145 prostate, 112%; in the assay with K-562 leukemia, 99.6%. Also, the growth in the assay with MALME-3M melanoma was 123%; in the assay on MDA-MB-231 breast, 118%; with RXF 393 renal, 108%; in the assay with SF-268 CNS, 109%; in the assay on SF-295 CNS, 108%; with SF-539 CNS, 107%. Besides, the growth in the assay on UACC-257 melanoma was 131%; with M14 melanoma, 114%.
Turning to `CC(C)c1ccc(C(=O)OCCCl)cc1`, the growth is 94% in the assay on NCI-H23 lung; 106% in the assay on NCI-H226 lung; 92.7% in the assay with NCI-H322M lung; 82.2% in the assay with HOP-62 NSCLC; 105% with NCI-H460 lung; 163% in the assay with HOP-92 NSCLC. Besides, the growth in the assay on NCI-H522 lung is 97.2%; with A549/ATCC NSCLC, 97.9%; in the assay with 786-0 renal it was 95.2%; in the assay on COLO 205 colon, 110%; with DU-145 prostate, 117%; in the assay with K-562 leukemia, 103%. In addition, the growth in the assay on MALME-3M melanoma was 89.9%; in the assay with MDA-MB-231 breast it was 105%; in the assay with RXF 393 renal, 41.8%; with SF-268 CNS, 112%; with SF-295 CNS, 83.8%; in the assay with SF-539 CNS, 104%. Further, the growth was 95.3% with UACC-257 melanoma and 93.6% in the assay with M14 melanoma.
With `Nc1cccc2cccc(O)c12`, the growth is 90.6% in the assay on NCI-H23 lung; 96.1% with NCI-H226 lung; 79.2% with NCI-H322M lung; 104% with HOP-62 NSCLC; 86.5% with NCI-H460 lung; 83.8% in the assay on HOP-92 NSCLC. In addition, the growth is 70.5% in the assay with NCI-H522 lung; 106% with A549/ATCC NSCLC; 108% in the assay on 786-0 renal; 102% in the assay on COLO 205 colon; 99.1% in the assay on DU-145 prostate; 89.5% with K-562 leukemia. Besides, the growth in the assay with MALME-3M melanoma was 75.2%; with MDA-MB-231 breast, 65.7%; with RXF 393 renal it was 90.6%; with SF-268 CNS it was 96.1%; with SF-295 CNS it was 93.8%; in the assay on SF-539 CNS, 109%. Also, the growth was 100% in the assay on UACC-257 melanoma and 96.7% in the assay on M14 melanoma.

The values are drawn from PubChem BioAssay (NCI).
